Test results: the supplement of paper PMC11732987, “Enantioselective OTUD7B fragment discovery through chemoproteomics screening and high-throughput optimisation” (Communications Chemistry, 2025)

Key:
Assay in all cases: log2 ratio of Biotin-Ahx-Ub-VS probe labelling (fragment/DMSO); higher = less target engagement (more negative = stronger competition), active = hit call of the paper (q ≤ 0.05, log2 ratio ≤ -1)
Conditions in all cases: compound concentration: 200 uM; treatment time: 3 h
[1] = biological target: USP34 (UniProt Q70CQ2)
How it was run: (§1)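 HEK293T lysate (495 µg per sample, in Tris/CHAPS/IGEPAL buffer with protease inhibitors) was treated in triplicate with fragment at 200 µM or with DMSO for 3 h. It was then treated with Biotin-Ahx-Ub-VS (0.5 µM final) for 1 h. Labelled DUBs were NeutrAvidin-enriched, digested with LysC and trypsin, and run by diaPASEF LC-MS/MS. Spectronaut label-free quantities were global-median-normalised. Values are average log2 ratios fragment/DMSO by unpaired t-test, using proteins with ≥2 unique peptides.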

[2] = biological target: T1, USP36 (UniProt Q9P275)
T1 sequence (whole entry): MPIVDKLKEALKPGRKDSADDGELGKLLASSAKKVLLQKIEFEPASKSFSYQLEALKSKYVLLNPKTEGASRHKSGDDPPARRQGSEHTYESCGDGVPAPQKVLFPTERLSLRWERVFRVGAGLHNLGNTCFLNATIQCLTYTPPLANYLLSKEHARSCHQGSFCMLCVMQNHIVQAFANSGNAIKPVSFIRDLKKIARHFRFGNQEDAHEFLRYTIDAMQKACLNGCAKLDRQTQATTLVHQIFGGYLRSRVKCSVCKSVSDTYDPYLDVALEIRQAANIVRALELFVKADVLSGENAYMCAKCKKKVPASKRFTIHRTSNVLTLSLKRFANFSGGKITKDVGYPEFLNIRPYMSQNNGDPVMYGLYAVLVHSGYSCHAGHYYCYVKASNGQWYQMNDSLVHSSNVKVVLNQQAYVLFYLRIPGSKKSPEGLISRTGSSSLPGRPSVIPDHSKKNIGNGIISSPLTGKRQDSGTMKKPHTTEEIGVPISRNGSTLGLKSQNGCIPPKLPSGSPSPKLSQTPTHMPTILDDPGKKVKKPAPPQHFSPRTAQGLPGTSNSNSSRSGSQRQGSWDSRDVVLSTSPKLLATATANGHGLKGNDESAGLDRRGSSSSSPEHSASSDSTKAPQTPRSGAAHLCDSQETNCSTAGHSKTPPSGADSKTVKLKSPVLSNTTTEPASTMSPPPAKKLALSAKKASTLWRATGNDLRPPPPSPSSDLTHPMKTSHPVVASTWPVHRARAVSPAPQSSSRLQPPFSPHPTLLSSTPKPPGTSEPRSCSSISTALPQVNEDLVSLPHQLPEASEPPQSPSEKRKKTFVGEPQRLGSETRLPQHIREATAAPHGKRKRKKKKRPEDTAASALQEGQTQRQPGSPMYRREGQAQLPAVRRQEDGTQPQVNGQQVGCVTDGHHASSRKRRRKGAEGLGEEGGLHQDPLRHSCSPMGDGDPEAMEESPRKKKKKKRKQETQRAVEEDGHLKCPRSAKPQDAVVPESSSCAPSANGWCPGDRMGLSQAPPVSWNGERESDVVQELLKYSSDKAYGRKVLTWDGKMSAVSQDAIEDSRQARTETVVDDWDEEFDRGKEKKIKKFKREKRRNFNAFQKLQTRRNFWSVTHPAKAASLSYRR
How it was run: as §1

[3] = biological target: T2, USP38 (UniProt Q8NB14)
T2 sequence (whole entry): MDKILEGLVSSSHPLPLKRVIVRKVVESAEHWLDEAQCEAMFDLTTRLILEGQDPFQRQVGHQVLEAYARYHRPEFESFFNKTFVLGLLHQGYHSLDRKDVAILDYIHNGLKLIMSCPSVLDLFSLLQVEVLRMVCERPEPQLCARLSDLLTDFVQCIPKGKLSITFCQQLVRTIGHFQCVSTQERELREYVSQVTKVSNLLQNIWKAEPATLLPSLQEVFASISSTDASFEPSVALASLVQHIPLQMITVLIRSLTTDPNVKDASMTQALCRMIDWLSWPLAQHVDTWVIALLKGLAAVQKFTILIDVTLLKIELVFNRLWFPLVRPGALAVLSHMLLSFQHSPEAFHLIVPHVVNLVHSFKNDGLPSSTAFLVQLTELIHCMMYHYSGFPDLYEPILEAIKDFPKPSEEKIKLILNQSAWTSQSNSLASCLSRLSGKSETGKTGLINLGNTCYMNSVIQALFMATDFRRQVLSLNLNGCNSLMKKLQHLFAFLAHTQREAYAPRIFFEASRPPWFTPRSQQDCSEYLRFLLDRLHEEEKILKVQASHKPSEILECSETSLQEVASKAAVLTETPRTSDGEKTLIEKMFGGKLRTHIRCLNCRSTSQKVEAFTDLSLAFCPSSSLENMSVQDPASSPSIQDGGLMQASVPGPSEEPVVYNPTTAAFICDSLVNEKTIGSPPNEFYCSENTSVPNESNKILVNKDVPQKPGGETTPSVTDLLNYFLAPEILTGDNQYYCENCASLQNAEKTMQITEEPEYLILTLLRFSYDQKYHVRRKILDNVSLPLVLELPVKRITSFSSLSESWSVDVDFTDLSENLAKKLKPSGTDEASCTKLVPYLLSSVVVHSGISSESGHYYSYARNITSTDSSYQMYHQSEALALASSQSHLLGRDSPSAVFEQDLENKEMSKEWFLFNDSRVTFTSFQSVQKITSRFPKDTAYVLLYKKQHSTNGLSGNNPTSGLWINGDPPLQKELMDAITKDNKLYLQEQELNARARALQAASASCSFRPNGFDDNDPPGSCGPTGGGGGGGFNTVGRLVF
How it was run: as §1

[4] = biological target: T3, USP39 (UniProt Q53GS9)
T3 sequence (whole entry): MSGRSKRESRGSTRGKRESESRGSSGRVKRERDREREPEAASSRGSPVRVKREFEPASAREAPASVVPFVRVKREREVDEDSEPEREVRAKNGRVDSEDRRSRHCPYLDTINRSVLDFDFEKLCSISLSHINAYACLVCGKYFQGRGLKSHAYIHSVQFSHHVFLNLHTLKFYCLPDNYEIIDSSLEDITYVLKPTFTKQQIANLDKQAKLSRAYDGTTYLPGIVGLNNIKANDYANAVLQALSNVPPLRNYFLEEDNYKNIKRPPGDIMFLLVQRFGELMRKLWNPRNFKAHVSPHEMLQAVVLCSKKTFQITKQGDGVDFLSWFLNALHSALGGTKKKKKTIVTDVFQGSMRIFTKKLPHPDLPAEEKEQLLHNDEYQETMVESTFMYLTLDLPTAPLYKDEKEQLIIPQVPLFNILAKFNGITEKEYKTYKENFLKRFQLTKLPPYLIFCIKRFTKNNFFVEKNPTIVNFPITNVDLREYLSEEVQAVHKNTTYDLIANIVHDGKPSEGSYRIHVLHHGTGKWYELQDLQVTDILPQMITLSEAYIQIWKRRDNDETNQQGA
How it was run: as §1

[5] = biological target: T4, USP4 (UniProt Q13107)
T4 sequence (whole entry): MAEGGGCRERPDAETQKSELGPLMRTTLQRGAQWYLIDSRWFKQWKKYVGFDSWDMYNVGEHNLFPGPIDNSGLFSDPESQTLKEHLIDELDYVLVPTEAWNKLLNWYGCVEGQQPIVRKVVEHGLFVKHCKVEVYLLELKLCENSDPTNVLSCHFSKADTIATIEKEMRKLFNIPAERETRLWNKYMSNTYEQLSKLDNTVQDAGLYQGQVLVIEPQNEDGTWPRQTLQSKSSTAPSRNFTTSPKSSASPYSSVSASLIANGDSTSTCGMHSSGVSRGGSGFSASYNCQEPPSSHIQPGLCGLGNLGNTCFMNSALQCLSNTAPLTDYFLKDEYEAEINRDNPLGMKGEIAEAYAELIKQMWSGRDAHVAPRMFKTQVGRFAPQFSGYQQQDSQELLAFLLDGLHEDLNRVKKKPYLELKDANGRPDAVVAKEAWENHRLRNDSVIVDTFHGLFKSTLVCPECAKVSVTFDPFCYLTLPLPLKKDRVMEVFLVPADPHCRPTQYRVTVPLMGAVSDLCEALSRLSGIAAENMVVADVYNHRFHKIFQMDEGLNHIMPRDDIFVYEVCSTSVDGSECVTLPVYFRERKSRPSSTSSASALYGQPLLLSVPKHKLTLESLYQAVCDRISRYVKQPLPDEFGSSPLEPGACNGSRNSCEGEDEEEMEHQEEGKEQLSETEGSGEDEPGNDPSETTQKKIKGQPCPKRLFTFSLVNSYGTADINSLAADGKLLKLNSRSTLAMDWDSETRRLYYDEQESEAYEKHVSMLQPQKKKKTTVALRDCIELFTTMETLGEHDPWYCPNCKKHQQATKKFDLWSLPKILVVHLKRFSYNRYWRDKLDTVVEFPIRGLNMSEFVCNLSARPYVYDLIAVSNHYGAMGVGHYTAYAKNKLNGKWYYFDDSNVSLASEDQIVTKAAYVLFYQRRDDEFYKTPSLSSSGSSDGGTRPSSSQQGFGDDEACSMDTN
How it was run: as §1

Measured: log2 ratio of Biotin-Ahx-Ub-VS probe labelling

Chain of USP34 (Q70CQ2 whole entry, the tested form may be a part): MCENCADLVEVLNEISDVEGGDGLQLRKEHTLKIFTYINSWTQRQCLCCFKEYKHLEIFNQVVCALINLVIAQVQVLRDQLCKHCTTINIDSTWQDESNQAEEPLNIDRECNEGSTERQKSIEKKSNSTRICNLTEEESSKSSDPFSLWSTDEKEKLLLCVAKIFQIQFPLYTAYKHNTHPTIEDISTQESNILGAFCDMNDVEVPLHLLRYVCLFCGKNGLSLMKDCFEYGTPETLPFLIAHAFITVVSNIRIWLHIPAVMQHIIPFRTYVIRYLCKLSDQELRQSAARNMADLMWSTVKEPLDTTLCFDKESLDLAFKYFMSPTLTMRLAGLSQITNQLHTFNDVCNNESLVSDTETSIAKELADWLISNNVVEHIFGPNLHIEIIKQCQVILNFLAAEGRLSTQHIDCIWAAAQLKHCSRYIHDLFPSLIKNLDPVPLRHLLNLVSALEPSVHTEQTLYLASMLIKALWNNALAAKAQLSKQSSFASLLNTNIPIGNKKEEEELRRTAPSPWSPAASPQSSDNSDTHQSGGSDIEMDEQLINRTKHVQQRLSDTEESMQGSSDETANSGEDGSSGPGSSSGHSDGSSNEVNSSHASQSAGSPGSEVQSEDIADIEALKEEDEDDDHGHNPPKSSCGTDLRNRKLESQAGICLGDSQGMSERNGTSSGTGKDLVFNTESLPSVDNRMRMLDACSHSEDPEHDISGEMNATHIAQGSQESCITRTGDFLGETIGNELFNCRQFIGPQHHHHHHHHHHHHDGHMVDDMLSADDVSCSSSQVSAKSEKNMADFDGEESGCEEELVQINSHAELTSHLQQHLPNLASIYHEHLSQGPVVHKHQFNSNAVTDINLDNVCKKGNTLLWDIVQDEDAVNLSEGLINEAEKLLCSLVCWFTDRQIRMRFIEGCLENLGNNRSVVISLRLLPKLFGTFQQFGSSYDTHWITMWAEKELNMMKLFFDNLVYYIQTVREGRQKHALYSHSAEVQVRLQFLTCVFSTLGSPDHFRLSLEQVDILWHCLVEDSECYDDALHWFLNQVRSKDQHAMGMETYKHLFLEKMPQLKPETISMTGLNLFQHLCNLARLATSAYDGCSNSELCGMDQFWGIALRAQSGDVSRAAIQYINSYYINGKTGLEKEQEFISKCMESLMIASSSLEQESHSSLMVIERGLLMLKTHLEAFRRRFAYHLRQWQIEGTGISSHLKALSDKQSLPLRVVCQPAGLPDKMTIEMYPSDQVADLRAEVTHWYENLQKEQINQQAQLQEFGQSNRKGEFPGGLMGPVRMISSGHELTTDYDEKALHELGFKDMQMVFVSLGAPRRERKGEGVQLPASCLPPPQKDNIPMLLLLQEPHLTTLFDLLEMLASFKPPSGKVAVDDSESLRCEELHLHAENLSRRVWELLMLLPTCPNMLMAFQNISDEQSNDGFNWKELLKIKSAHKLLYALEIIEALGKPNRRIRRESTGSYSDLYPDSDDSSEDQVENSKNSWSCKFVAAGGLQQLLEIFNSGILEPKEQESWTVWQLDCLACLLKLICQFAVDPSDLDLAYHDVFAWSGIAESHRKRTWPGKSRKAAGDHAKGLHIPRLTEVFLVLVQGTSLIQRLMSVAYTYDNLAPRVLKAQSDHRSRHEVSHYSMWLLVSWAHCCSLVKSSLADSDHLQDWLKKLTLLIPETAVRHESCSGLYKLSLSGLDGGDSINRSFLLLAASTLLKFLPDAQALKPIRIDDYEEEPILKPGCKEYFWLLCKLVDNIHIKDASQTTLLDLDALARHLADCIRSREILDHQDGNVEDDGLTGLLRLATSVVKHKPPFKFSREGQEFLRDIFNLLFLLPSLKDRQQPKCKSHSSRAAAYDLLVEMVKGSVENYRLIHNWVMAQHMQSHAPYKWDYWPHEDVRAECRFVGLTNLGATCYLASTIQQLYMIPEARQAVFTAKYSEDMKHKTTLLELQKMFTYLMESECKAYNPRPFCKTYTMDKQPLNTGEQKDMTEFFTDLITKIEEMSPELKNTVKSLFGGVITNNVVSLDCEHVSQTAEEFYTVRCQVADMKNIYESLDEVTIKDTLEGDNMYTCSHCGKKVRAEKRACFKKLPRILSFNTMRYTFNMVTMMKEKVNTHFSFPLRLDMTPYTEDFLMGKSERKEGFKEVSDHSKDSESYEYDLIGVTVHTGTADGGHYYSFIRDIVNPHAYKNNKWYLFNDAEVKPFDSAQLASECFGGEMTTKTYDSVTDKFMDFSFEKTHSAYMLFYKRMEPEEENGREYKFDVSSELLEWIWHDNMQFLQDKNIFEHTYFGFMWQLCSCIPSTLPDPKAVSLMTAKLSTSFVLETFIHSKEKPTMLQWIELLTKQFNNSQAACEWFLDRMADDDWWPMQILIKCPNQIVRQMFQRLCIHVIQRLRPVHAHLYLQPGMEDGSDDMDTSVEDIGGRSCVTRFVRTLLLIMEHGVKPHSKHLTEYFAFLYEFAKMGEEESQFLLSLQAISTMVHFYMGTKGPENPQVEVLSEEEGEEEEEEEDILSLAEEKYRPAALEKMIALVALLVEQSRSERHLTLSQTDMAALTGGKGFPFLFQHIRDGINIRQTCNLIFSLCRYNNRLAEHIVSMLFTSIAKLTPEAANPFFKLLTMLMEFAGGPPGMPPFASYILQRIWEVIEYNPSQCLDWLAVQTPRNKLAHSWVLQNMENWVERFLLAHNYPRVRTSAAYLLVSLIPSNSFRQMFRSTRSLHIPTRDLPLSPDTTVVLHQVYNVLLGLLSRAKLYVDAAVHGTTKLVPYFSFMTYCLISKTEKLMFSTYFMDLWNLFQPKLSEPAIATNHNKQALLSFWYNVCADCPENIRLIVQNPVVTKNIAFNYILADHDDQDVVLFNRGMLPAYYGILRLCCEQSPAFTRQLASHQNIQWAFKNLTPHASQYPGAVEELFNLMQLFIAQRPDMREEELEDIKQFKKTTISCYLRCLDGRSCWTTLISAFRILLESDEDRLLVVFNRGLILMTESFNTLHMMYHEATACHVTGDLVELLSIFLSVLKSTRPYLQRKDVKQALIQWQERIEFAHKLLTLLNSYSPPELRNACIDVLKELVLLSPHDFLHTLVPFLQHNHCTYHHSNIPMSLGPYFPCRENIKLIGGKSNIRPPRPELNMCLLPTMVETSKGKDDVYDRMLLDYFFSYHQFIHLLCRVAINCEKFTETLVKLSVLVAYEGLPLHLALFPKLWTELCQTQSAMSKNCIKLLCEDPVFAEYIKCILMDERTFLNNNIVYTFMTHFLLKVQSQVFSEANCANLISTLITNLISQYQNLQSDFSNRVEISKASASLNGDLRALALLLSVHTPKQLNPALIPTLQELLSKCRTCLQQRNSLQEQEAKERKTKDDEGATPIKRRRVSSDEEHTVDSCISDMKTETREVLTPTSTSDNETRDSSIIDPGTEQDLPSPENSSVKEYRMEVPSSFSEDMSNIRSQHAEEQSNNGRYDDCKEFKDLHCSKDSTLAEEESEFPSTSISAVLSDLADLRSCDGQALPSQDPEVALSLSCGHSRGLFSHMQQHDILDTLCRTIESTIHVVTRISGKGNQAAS

O=C(CCl)NC1CCN(C(=O)C2CCCCC2)CC1
inactive: [1] 0.0203 | [2] -0.0678 | [3] 0.166 | [4] 0.187 | [5] -0.0463
